Sampled rows, rich in hits. Any-hit rate of the full collection: about 3.3%.
HCV inhibitor: qHTS Assay for Inhibitors of Hepatitis C Virus (HCV); Huh7.5.1 HCVcc-Cre infection, luciferase reporter, 44 h; Potency, µM (titrated, usually from 41.8 µM), without a hit: at the highest dose activity change, negative = inhibition, actives largely listed as inhibitors; hit rate 3.4% among 340,000; active = well fitted inhibition curve with a large enough effect; inconclusive = small, poorly fitted or top-dose-only effect, or another doubt; inactive = no such curve, though single readings can be large or run the other way
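Luciferase read-out (15 sec integration) after a 15 min room-temperature substrate step quantifies HCVcc-Cre infection. Cells, 1,000 per well, had compound added 4 h post-plating, then virus at ~0.5 moi, and were cultured 44 h.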
VACV Venus inh: qHTS for Stage-Specific Inhibitors of Vaccinia Orthopoxvirus: Venus Reporter Primary qHTS; Vaccinia virus Venus reporter expression, fluorescence; Potency, µM (titrated, usually from 36.5 µM), for inactives: at the highest dose activity change, negative = inhibition, most hits filed as inhibitors; hit rate 0.46% among 330,000; calls by dose curve; tested in A549 cells; note: nearly all actives have a fitted effect of over 30% in size
Vaccinia mCherry: qHTS for Stage-Specific Inhibitors of Vaccinia Orthopoxvirus: mCherry Reporter Primary qHTS | Vaccinia virus mCherry reporter infection, fluorescence | Potency, µM (series often up to 36.5 µM), without a hit: at the top dose activity change, negative = inhibition, usual class: inhibitors | hit rate 0.63% among 310,000 | AID 720579, 2013; calls by dose curve; tested in A549 cells; note: nearly all actives have a fitted effect of over 35% in size
Active calls of the source: *; i = inactive; ? = inconclusive; . = no result shown; [ ] = remark or other dose. % is set by controls: 0 for no effect and ±100 for the full control effect; potency is the fitted concentration of half-maximal effect.

SMILES	HCV inhibitor	VACV Venus inh	Vaccinia mCherry
Cc1nc2ccccc2c(=O)n1/N=C/c1ccccn1	-5%	-2%	-11%
CC(=O)Oc1ccc(C(=O)Nc2cccc(C(=O)c3cccc(NC(=O)c4ccc(OC(C)=O)cc4)c3)c2)cc1	?	-23%	-21%
O=C(Nc1ccc(Nc2ccccc2)cc1)c1ccccc1	-23%	.	.
O=C(c1ccc2c(c1)C(=O)N(CCCO)C2=O)c1ccc2c(c1)C(=O)N(CCCO)C2=O	5%	10%	.
CCc1ccc(/C=N/NC(=O)c2cc(C3CC3)nc3ccc(Br)cc23)s1	22µM*	?	?
O=C(CSc1nnc(SCc2ccc(Cl)cc2)s1)N/N=C/c1c[nH]c2ccccc12	?	11µM*	?
COc1ccc(/C=C/C(=O)O)cc1	0.79µM*	-6%	-8%
CCOc1ccc2oc(C(=O)OCC(=O)N3C(C)CCCC3C)c(C)c2c1 (stereo not drawn)	13µM*	.	.
CCCc1ccc(OC(C)C(=O)Nc2sc3c(c2C(=O)OC)CCCCC3)cc1 (stereo not drawn)	.	-10%[7.34 µM]	-9%[7.34 µM]
Cc1nnc(C)c2c(C)n(C(C)c3ccccc3)c(C)c12 (stereo not drawn)	10µM*	-24%	-21%
NC(=O)c1c(-c2ccccc2)oc2ccc(O)cc12	2%	-13%	-14%
COc1ccc(-c2sc3ccc(N4CCOCC4)cc3c2C#CC(C)(C)O)cc1	?	-29%	i
Cc1c(C(c2ccc(C(=O)O)cc2)c2c(C)n(C)n(-c3ccccc3)c2=O)c(=O)n(-c2ccccc2)n1C	3.5µM*	-2%	-14%
CC(=O)Nc1ccc(NC(=O)c2cc(-c3ccccc3)nc3ccccc23)cc1	?	-10%	i
COc1ccccc1NC(=O)Cn1c(=O)n(CCC(=O)NCC2CCCO2)c(=O)c2cc(OC)c(OC)cc21 (stereo not drawn)	.	-12%	-7%
COc1cccc(OC)c1C(=O)Nc1nnc(C)s1	.	1%	-9%
NC(=Nc1nc(-c2ccccn2)cc2ccccc12)c1ccccn1	?	?	0.32µM*
COc1ccc(CNc2ncnc3c2[nH]c2ccccc23)cc1	5µM*	-21%[7.34 µM]	-4%[7.34 µM]
Cc1ccccc1C(=O)NC(C)c1nnc2n1CCN(Cc1ccc(F)cc1)CC2 (stereo not drawn)	.	1%	-2%
CC(C)(C)[C@H](N)C(=O)N[C@H]1CCC2C3CC=C4C[C@@H](O)CC[C@]4(C)C3CC[C@@]21C (stereo partly drawn)	11µM*	?	?
COc1cc(OC)cc(C(=O)NNC(=O)CCNS(=O)(=O)c2ccc(C)c(C)c2)c1	-2%	-19%	-5%
COc1ccc2c(c1)-c1nc(-n3ncc(C(=O)N(C)CCO)c3C3CC3)ncc1CC2	.	-14%	-16%
CC1(C(=O)NS(=O)(=O)C2CC2)CCN(C(=O)c2ccc3ccccc3n2)C1 (stereo not drawn)	.	-3%	37%
Cc1ccc(CNc2ccc(-c3nc(-c4ccco4)no3)cc2[N+](=O)[O-])cc1	.	-14%	-14%
COCCNC(=O)c1cc(-c2ccccc2)n(CC2CC(c3ccc(OC)cc3)=NO2)n1 (stereo not drawn)	13%	-9%	16%
SMILES	HCV inhibitor	VACV Venus inh	Vaccinia mCherry
COc1cc(OC)cc(C(=O)Nc2cccc(C(C)=O)c2)c1	-17%	.	.
Cc1ccc(NC(=O)CNC(=O)c2cccs2)c(O)c1	1%	3%	-15%
c1ccc(Nc2nc3ccccc3n3cnnc23)cc1	-10%	-4%	9%
O=C(Nc1nc(-c2cc(Cl)sc2Cl)cs1)c1ccc(Br)s1	?	-18%	-16%
Cc1ccc(C(=O)CCC(=O)Nc2ccccc2C)c(C)c1	2%	-16%	-13%
O=c1c2ccccc2n(Cc2c(F)cccc2Cl)c(=O)n1CCc1ccccc1	.	-6%	-9%
COc1cccc(/C=N\n2c(C)nnc2C)c1OC	11%	2%	-18%
Cc1cccc(-c2ncc(CN3CCN(C4CCCC4)C(CCO)C3)cn2)c1 (stereo not drawn)	-52%	-17%	-8%
C#CCOCCOCCOCCNc1nc(N2CCN(C(=O)CCCCCCCCCCNC(=O)[C@H]([C@@H](C)CC)n3cc(CCCCCN)nn3)CC2)nc(N2CCN(C(=O)CCCCCCCCCCNC(=O)[C@H](CO)n3cc(CCCCCN)nn3)CC2)n1	?	10µM*	?
CCOc1ccc(NC(=O)CSc2ncc(-c3ccc(F)cc3)n2Cc2ccco2)cc1	10µM*	-10%	-25%
COc1ccccc1C(C)NCC(=O)c1c(C)[nH]c2ccccc12 (stereo not drawn)	.	-10%	-13%
CC(=O)c1c(C)[nH]c(C(=O)OCC(=O)NCCC2=CCCCC2)c1C	?	-23%	-26%
CCOc1cc2[nH]c(=S)n(C3CCN(Cc4ccccc4)CC3)c(=O)c2cc1OCC	5%	-4%	-22%
COc1ccccc1NS(=O)(=O)c1cc(NC(=O)c2ccc(NC(C)=O)cc2)ccc1N1CCOCC1	?	-15%	-14%
Cc1ccc(C2=NN(C(=O)CCCC(=O)O)C(c3ccco3)C2)cc1 (stereo not drawn)	29%	2%	-5%
Cc1c(C(=O)N2CC3CCC2C3)sc2ncnc(NCc3ccco3)c12 (stereo not drawn)	.	-17%	-2%
Cc1cccc2sc(N(CCN(C)C)C(=O)/C=C/c3cccs3)nc12	?	?	-26%
CC(=O)N1CCc2cc(Br)cc(S(=O)(=O)N3CCN(c4cccc(C)c4)C(C)C3)c21 (stereo not drawn)	.	7%	-7%
COc1ccccc1C1CN(CCNC(=O)c2ccccc2Cl)Cc2ccccc2O1 (stereo not drawn)	.	-16%	i
O=C(Nc1ccccc1F)c1ccc(CN2CCc3ccccc3C2)cc1	11µM*	.	.
CCOC(=O)c1c(C)[nH]c(C)c1S(=O)(=O)NCc1ccc(OCC)cc1	-3%	.	.
Cc1ccc(S(=O)(=O)N2CCOCC2)cc1C(=O)OCC(=O)c1ccc[nH]1	11µM*	.	.
O=S(=O)(NCCc1csc2nc(-c3ccc(F)cc3)nn12)c1ccc(Br)cc1	.	-15%	-10%
CCOC(=O)C1CCN(C(=O)CSc2cc(=O)n(CC)c3ccccc23)CC1	11µM*	-18%	-4%
Cc1ncc2c(c1CNC(=O)c1cncs1)CCN(C(=O)c1cc(F)c(F)cc1F)C2	.	-25%	i
SMILES	HCV inhibitor	VACV Venus inh	Vaccinia mCherry
Cc1ccc(C(=O)Nc2nc(-c3ccccn3)cs2)cc1S(=O)(=O)N1CCOCC1	5.6µM*	.	.
Cc1ccc2nc3n(c(=O)c2c1)-c1cc2ccccc2cc1C(=O)NC3Cc1ccccc1 (stereo not drawn)	.	?	-16%
Cc1c(NC(C)C)c(=O)n(-c2ccccc2)n1C	0.56µM*	-16%	-3%
COc1ccc2nc(C)cc(Sc3nc4ccccc4s3)c2c1	?	1.4µM*	0.79µM*
Cc1cc(NC(=O)C(=O)c2cn(C)c3ccccc23)no1	?	-8%	i
O=C(CSc1ncc(-c2ccc(F)cc2)n1Cc1ccco1)Nc1ccc2c(c1)OCO2	?	?	-19%
CC1(C)OC(=O)C2(Cc3cc([N+](=O)[O-])ccc3N3CCCCC32)C(=O)O1 (stereo not drawn)	.	-8%	16%
Cc1sc2ncnc(NCCc3ccc(S(N)(=O)=O)cc3)c2c1C	1µM*	?	-9%[1.46 µM]
C#CCN1C=CC(=O)[C@@H](O)[C@H]1c1ccccc1Br	5.6µM*	3%	-16%
CN1CCN(S(=O)(=O)c2ccc(NC(=O)c3csc4ccccc34)cc2)CC1	10µM*	.	.
